# Only some compounds are listed: those with a hit (about 2.3% of all), similar ones and a draw of the others.
# FUS suppressor: FUS proteinopathy suppression in yeast. S. cerevisiae FUS-expressing, growth rescue, OD600, 24 h. Potency, µM (top dose mostly 76.6 µM), usual class: activators. 390,000 compounds, 0.24% hits. AID 1347120;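 also: potency is read from the fitted curve at half-maximal effect; plate controls were DMSO vehicle for no effect and reference control for full effect; nearly all actives have a fitted effect of over 55% in size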
#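 Read-out: OD at 600 nm after 24hr at 30C, reporting rescue of FUS-induced yeast toxicity. Cells at OD 0.005 in galactose (2%) minimal medium; compounds tested in a dilution series; CP55940 titration from 92uM final as control.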
# aSyn yeast inh: alpha-synuclein toxicity inhibition in yeast; Yeast expressing alpha-synuclein, growth rescue, BacTiter-Glo, 24 h; Potency, µM (top dose mostly 46.1 µM), inactives show at the highest dose growth rescue (activation), hits mostly activators; 370,000 compounds, 0.14% hits; AID 652106; also: potency is read from the fitted curve at half-maximal effect; % of control where 0% means no effect; nearly all actives have a fitted effect of over 65% in size
#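 Galactose-induced alpha-syn yeast (OD600=0.02, raffinose-pregrown) + pinned cpd, 24 hr, 30 deg C; growth by BacTiter-Glo luminescence. Growth restoration scores as activation.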
# Abeta yeast res: restores growth of yeast expressing A-beta42 peptide | AID 1347071 | Potency, µM (top dose mostly 46.1 µM), actives largely listed as activators | 410,000 compounds, 0.063% hits | yeast expressing A-beta42, growth rescue, OD600, 48 h; response scale: 0% DMSO, 100% iron-clioquinol control; also: potency is read from the fitted curve at half-maximal effect; nearly all actives have a fitted effect of over 55% in size
#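 Yeast A-beta toxicity model in growth medium with pinned compounds, 48 h at 30 C; growth read as absorbance at 600 nm. Normalized to FeCl3/clioquinol equimolar mix (positive) and DMSO (negative).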
# TDP-43 yeast inh: rescues yeast growth from TDP-43 toxicity. TDP-43 expressing yeast growth rescue, BacTiter-Glo, 24 h. AID 652104. 410,000 compounds, 1.8% hits. Potency, µM (series often up to 46.1 µM), inactives show top-dose growth rescue (activation), actives largely listed as activators; also: potency is read from the fitted curve at half-maximal effect; % of control where 0% means no effect; nearly all actives have a fitted effect of over 50% in size
#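 Galactose-induced TDP-43 yeast, OD600=0.02, compound pinned; 24 hr, 30 deg C; BacTiter-Glo luminescence for growth. Inhibitors of TDP-43 toxicity read as activators.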
# pAkt inh: Akt phosphorylation inhibition; Neuro2A IGF-stimulated pAkt S473 HTRF, 20 min; active compounds read low; activity change, % for hits at 50 µM; 360,000 compounds, 0.32% hits; in the data active = activity change below about -80%; inconclusive = mostly about -51% to -80%; also: % is scaled to controls: 0 for no effect and ±100 for the full control effect
#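 Neuro2A cells (4,500/well, DMEM with 0.5% FBS) were treated with compound at a single 50 µM final concentration, stimulated with 6 nM IGF for 20 min at 37 °C, and lysed. Phospho-Akt Ser473 was read by HTRF as 665/615 ratio ×10^4.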
# An asterisk follows results filed as active; i = inactive; u = inconclusive; x = no result shown. Unless noted, calls follow the shape of the dose curve; as a rule, active = well fitted curve in the direction sought with a large enough effect; inconclusive = small, poorly fitted or top-dose-only effect, or another doubt; inactive = no such curve, though single readings can be large; an effect the other way counts as inactive or inconclusive.
SMILES,FUS suppressor,aSyn yeast inh,Abeta yeast res,TDP-43 yeast inh,pAkt inh
COc1ccc(-c2csc(C(O)c3ccc(F)cc3)n2)cc1 (centres undefined),i,u,i,22µM*,i
CC(CCc1ccccc1)NC(=O)c1nnc(Cc2ccc(Cl)cc2)o1 (centres undefined),i,27%,i,22µM*,i
COC(=O)NC(=S)Nc1ccc(Oc2ccc(Cl)cc2)c(Cl)c1,i,-10%,i,-9%,i
CCCC(=O)N1CCN(c2nc3c(OC)ccc(Cl)c3s2)CC1,i,21%,i,20µM*,i
OCc1ccccc1-c1ccc2nncn2c1,i,u,i,35µM*,i
COc1ccc(C)cc1NC(=O)c1sc2nc(C)nc(N3CCOCC3)c2c1C,i,-10%,i,1%,i
COc1ccc(N2CCN(C(=O)c3ccc(N(C)S(=O)(=O)c4ccc(OC)cc4)cc3)CC2)cc1,u,21%,i,24%,i
COc1cccc(/C=C/c2ccc3cccc(O)c3n2)c1OC,i,18µM*,i,14µM*,i
CCCCNC(=O)C1CCC(Cn2c(=O)c3sccc3n(Cc3ccccc3)c2=O)CC1 (centres undefined),i,x,i,16%,x
CCCCn1c(=NC(=O)c2cc3ccccc3o2)c(C(=O)OCC)cc2c(=O)n3ccccc3nc21,i,x,i,14%,x
CCOC(=O)/C(=N\Nc1cccc(Cl)c1)Sc1nnc(-c2ccc(OC)cc2)n1C,x,0%,i,32µM*,i
COC(=O)C1=C(C)N=C2SC(C#N)=C(N)N2C1c1ccc(OC)cc1 (centres undefined),i,-2%,i,2%,i
COc1ccc(-c2nc3ccccc3n2Cc2ccc(C(C)C)cc2)cc1,i,1%,i,22µM*,x
Oc1cccc(/C=C/c2ccc3cccc(O)c3n2)c1,i,u,u,13µM*,i
Cn1nnc(NC(=S)NC(=O)c2cccc3ccccc23)n1,i,-9%,11µM*,9%,i
COc1cc(C(=S)N2CCN(c3ccccc3Cl)CC2)cc(O)c1O,i,-3%,i,-13%,i
COc1cc(C)c(NC(C)C(=O)c2c(C)[nH]c3ccccc23)cc1OC (centres undefined),x,-4%,x,x,x
COc1ccc(C(=O)NCC2(c3ccccc3)CCCC2)c(OC)c1,i,5%,i,13%,i
Cc1ccc(Cl)cc1N1CCN(C(=O)COc2cc(=O)n(C)c3ccccc23)CC1,i,x,i,u,x
Cc1cc(C)nc(SCc2nnc(SCC(=O)Nc3ccc(C)c(C)c3)n2Cc2ccco2)n1,i,4%,i,3%,-110%*
Cc1c(CCNC(=O)Cc2ccc(F)cc2)sc2nc(-c3ccc(F)cc3)nn12,i,x,i,u,x
COc1ccccc1N(C(=O)CCl)c1cn(C(C)=O)c2ccccc12,i,25%,i,6%,i
COC(=O)c1ccc(OCC2c3cc(OC)c(OC)cc3CCN2C(=O)c2cccc(C)c2)cc1 (centres undefined),u,22%,i,25µM*,x
COC(=O)[C@@]12CCCN1[C@H](c1ccc(-c3cccc(Cl)c3)c(OC)c1)[C@H]1C(=O)N(C)C(=O)[C@H]12,u,-1%,i,1%,i
CC(C)Cn1c(-c2csc3ccccc23)n[nH]c1=S,x,8%,i,0%,i
SMILES,FUS suppressor,aSyn yeast inh,Abeta yeast res,TDP-43 yeast inh,pAkt inh
O=c1c(Cl)c(Cl)cnn1Cc1ccc(F)cc1,i,1%,i,20µM*,i
O=C(NCc1cccc(Cl)c1)c1cccc(C(F)(F)F)c1,i,0%,i,u,i
CC1CCCC(C)N1CC(O)Cn1c2ccccc2c2ccccc21 (centres undefined),i,6%,i,11µM*,i
Cn1ncc(Cl)c1C(=O)Nc1cccc(Cl)c1,i,7%,i,7.1µM*,i
c1ccc(-c2cc3ccccc3[nH]2)cc1,i,-16%,i,11µM*,i
COc1cnc(-c2ccccn2)nc1Sc1ccc(F)cc1,i,9%,10µM*,-19%,i
COc1ccc(-c2nc(CCNC(=O)c3c(F)cccc3Cl)cs2)cc1,i,x,i,18µM*,x
C[C@@H]1CCCCO[C@H](CN(C)Cc2ccc(Cl)c(Cl)c2)[C@H](C)CN([C@@H](C)CO)C(=O)c2cc(NC(=O)Nc3ccc(F)cc3)ccc2O1,35µM*,-6%,i,0%,i
O=C(Nc1ccc(F)cc1)c1ccc2ncsc2c1,i,-20%,i,25µM*,i
O=C(Nc1ccccc1)C1Cc2c(-c3ccc(Cl)cc3)ccnc2O1 (centres undefined),i,4%,i,13%,i
Nc1sc2c(c1C(=O)NC1CCS(=O)(=O)C1)CCC2 (centres undefined),i,2%,i,2%,-130%*
COc1cc(NC(=O)CCc2c(C)nn(-c3ccc(N4CCCCC4)nn3)c2C)cc(OC)c1OC,i,x,i,1%,x
Cc1cc(C)cc(NC(=O)Nc2cccs2)c1,i,x,i,13%,x
N/C(Cc1cccc2ccccc12)=N\OC(=O)c1ccccc1F,x,-26%,i,22µM*,i
CCc1ccc(NC(=O)NCCc2c(C)nn(C)c2C)cc1,i,x,i,22%,x
CCOCCn1c(=O)c2c(nc3n2CCN3c2ccc(C)c(C)c2)n(C)c1=O,i,x,i,12%,x
COCOCCn1cc(CN2CCS(=O)(=O)N(Cc3ccc(-c4ccc(Cl)c(Cl)c4)cc3)C(C(C)C)C2=O)nn1 (centres undefined),u,u,i,35µM*,i
O=C(CCS(=O)(=O)c1nc(-c2ccc3c(c2)OCO3)cc(C(F)(F)F)n1)Nc1ccccc1C(F)(F)F,i,x,i,-11%,x
O=[N+]([O-])c1ccc(-c2ccc(/C=N/Nc3nc(N4CCCC4)nc(N4CCCC4)n3)o2)cc1,i,0%,i,11%,i
COc1cccc(NC(=O)CSC2=Nc3ccccc3C3=NC(CC(=O)NCc4ccc5c(c4)OCO5)C(=O)N23)c1 (centres undefined),25µM*,x,i,5%,x
COC(=O)c1ccc(COC(=O)c2ccccc2OC)cc1,i,10%,i,28%,i
COc1ccc(CNC(=O)C2(C)Cc3c(-c4ccc(C(N)=O)cc4)ccnc3O2)cc1OC (centres undefined),i,2%,i,8%,i
O=C(NCCOc1ccccc1Cl)c1cc(F)c(F)cc1Cl,x,14%,i,8.9µM*,i
COc1ccccc1CNC(=O)Cn1c(=O)nc(-c2ccccc2F)c2cc(Cl)ccc21,i,x,i,19%,x
CC1=CC2=NC(=O)/C(=C\c3cccn3CCOc3cccc(C)c3)C(=N)N2O1,i,u,i,u,i

# Screening data: PubChem, National Center for Advancing Translational Sciences (NCATS)
